Measurements published in PubChem BioAssay AID1159607 (Small Molecule Screening Facility, UW Madison, 2016).
Out of some 70,000 compounds screened, about 400 (0.57%) were called active. For the sample, actives were picked, then their nearest neighbours and some compounds at random. Values without a mark were called inactive. Cut-off read from the data, not from the text of the source: active = FP signal below about 40; inactive = the rest.

What follows are compounds tested on RMI core complex (RMI1/RMI2) binding to FANCM MM2 peptide, human (assay: disruptors of RMI1/RMI2 association with MM2 peptide – biochemical, fluorescence polarization, human, primary screen (AID 1159607)). Settings: RMI core complex with F-MM2 peptide, at 33 µM, active compounds read low.
For `O=C(Cn1cc(-c2nnc(-c3ccccc3)o2)c2ccccc21)N1CCCC1`, the FP signal (polarization) was 130.
Compound `CC(=O)c1ccc(NC(=O)CSc2nc(C(F)(F)F)cc(=O)[nH]2)cc1` has an FP signal (polarization) of 54.
Work on `CCn1cc(C(=O)N2CCN(Cc3cc(C)ccc3C)CC2)c2nn(-c3ccccc3)c(=O)c-2c1` yielded an FP signal (polarization) of 64.
`CC[N+](C)(CC)CCC[n+]1c(-c2ccccc2)c2cc(N)ccc2c2ccc(N)cc21` was tested, and the FP signal (polarization) was -45 (active).
`Cc1ccc2c(c1)nnc1nnc(SCC(=O)O)n12` was tested, and the FP signal (polarization) was 2 (active).
In the case of `COc1ccc(-c2cc(-c3cccs3)nc3sc(C(N)=O)c(N)c23)cc1`, the FP signal (polarization) is reported as 33 (active).
In the case of `CCn1nc(C(=O)Nc2cc(C)nn2-c2nc3ccc(OC)cc3s2)cc1C`, the FP signal (polarization) is reported as 71.
With `C=CCc1cccc2cc(C(=O)Nc3cc(OC)c(Cl)cc3OC)c(=O)oc12` the FP signal (polarization) was 60.
Compound `NNC(=O)c1cccnc1N` has an FP signal (polarization) of 51.
In the case of `Cn1c(SCC(=O)NCc2ccc(F)cc2)nc2cc(-c3ccccc3)sc2c1=O`, the FP signal (polarization) is reported as 104.
Work on `O=C(CN1C(=O)c2ccccc2C1=O)Nc1nnc(-c2ccco2)o1` yielded an FP signal (polarization) of 63.
In the case of `Nc1c(C(=O)c2ccc(Cl)cc2)sc2nc(-c3cccs3)cc(C(F)(F)F)c12`, the FP signal (polarization) is reported as 19.
For `COc1cccc2cc(-c3cc(=O)oc4cc(OCC(=O)OC(C)(C)C)ccc34)c(=O)oc12`, the FP signal (polarization) was 67.
`CCCC(=O)Nc1cc(-c2cn3nc(OC)ccc3n2)ccc1OC` gave an FP signal (polarization) of 70.
`CC(C)(C)c1cc(NC(=O)CSc2nnc3ccccn23)cc(C(C)(C)C)c1` showed an FP signal (polarization) of 59.
Compound `COc1ccc(Oc2cccc(Cl)c2CNC(=O)c2ccccc2N)cc1` has an FP signal (polarization) of 60.
`Cc1ccc(S(=O)(=O)NCCCCCC(=O)Nc2ccncc2)cc1` showed an FP signal (polarization) of 56.
With `CCOC(=O)N1CCN(C(=O)COc2coc(CN3CCc4ccccc43)cc2=O)CC1` the FP signal (polarization) was 57.
Compound `COc1ccc(S(=O)(=O)Nc2ccccc2C(=O)O)cc1C` has an FP signal (polarization) of 62.
Work on `COc1ccc(CCS(=O)(=O)Nc2ccc3c(c2)N(C)C(=O)C(C)(C)CO3)cc1` yielded an FP signal (polarization) of 67.
With `Cc1cc(NC(=O)/C=C/c2ccccc2)n(C(C)C)n1` the FP signal (polarization) was 67.
Work on `COC(=O)c1cc(OC)c(OC)cc1NC(=O)C1Cc2ccccc2C(=O)O1` (stereo not drawn) yielded an FP signal (polarization) of 56.
With `COc1ccc(-c2nnc(NC(=O)/C=C/c3ccccc3Cl)o2)c(OC)c1` the FP signal (polarization) was 35 (active).
In the case of `Cc1cccc(NC(=O)Nc2ccc(Nc3ccc(-n4cccn4)nn3)cc2)c1C`, the FP signal (polarization) is reported as 85.
Compound `CCOc1ccc(S(=O)(=O)Nc2ccc3c(c2)CN(C(=O)C2CC2)CC3)cc1F` has an FP signal (polarization) of 66.
With `O=C(NCc1cccs1)C(=O)N1CCN(c2cccc(Cl)c2)CC1` the FP signal (polarization) was 53.
`CCOC(=O)c1nn(-c2ccccc2C)c(=O)cc1NCCC(c1ccccc1)c1ccccc1` gave an FP signal (polarization) of 54.
In the case of `CN1C(=O)c2ccc(NC(=O)c3ccn(C)n3)cc2C1=O`, the FP signal (polarization) is reported as 71.
